Assay [1] in a line: Her2 expression decrease, cell viability multiplex – SKBR3 breast tumor cells, AlphaScreen, ATP viability, primary screen (AID 461;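 active = Her2 level under about 52% in both replicate screens, with viability over 70% of control, limit read from the data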;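 for Her2 level: lower value means less Her2 protein in the cells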;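 for viability: percent of carrier control wells set as 100% viability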). The following applies: SKBR3 Her2 protein level, 18-24 h, measured here: SKBR3 viability, ATP luminescence, at 10 µM.
The target of assay [2] is Receptor tyrosine-protein kinase erbB-2 (Homo sapiens) (UniProt P04626). The assay is described as above. The following applies: 18-24 h, at 10 µM, stronger effect = lower value.
Assay [3] in a line: reduced viability of SK-BR-3 breast cancer cells – cell-based, 24 h, human, pilot screen (AID 572;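 active = viability at or below 10% of carrier control in both of two separate runs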;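 note: compound exposure lasted between 18 and 24 h rather than exactly 24 h; 100% = carrier-treated control wells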). The following applies: SK-BR-3 viability, CellTiter-Glo luminescence, at 10 µM, stronger effect = lower value.
A short description of assay [4]: HUVEC growth inhibition – cell-based, human, primary screen (AID 575;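 active = viability at or below 30% in both replicate assays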;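 note: 100% = median of untreated cell wells with 0.1% DMSO on each plate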). The following applies: HUVEC proliferation, CellTiter-Glo luminescence, 72 h; at 10 µM; stronger effect = lower value.
Assay [5] is described as follows: H69AR cell proliferation blockers – human, duplicate replicates, primary screen (AID 580;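 active = viability at or under a set limit in both replicates, limit being median viability minus 3 SD, cut at about 48% in these data, passing the limit was not always enough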;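 note: 100% = mean luminescence of untreated wells and 0% = no signal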). As to conditions: H69AR lung tumor cells viability, ATP luminescence, 72 h; at 10 µM; stronger effect = lower value.
A short description of assay [6]: MRP1 drug-resistance reversers in H69AR cells – cell-based, doxorubicin co-treatment, pilot screen (AID 601;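 active = viability loss from added drug above about 55%, and viability with drug at most 40%, in both replicates, limit read from the data, passing the limit was not always enough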). As to conditions: CellTiter-Glo, 72 h, at 10 µM; for differential viability (reversal): stronger effect = higher value.
The nature of assay [7]: yeast transport mutant growth inhibition pilot in 384-well plates, post-Golgi transport modulator project (AID 636; in the data active = inhibition above about 31%). As to conditions: absorbance 615 nm, about 18 h, stronger effect = higher value.
A short description of assay [8]: growth suppression of yeast trafficking mutant, preliminary HTS, modulators of trafficking downstream of Golgi apparatus project, 1536-format plate, OD 615 nm (AID 637; in the data active = inhibition above about 30%). The following applies: yeast transport mutant growth, absorbance 615 nm, 18 h; stronger effect = higher value.
Assay [9] is described as follows: S. cerevisiae growth inhibition in permissive medium (OD615), pilot counter-assay for S. cerevisiae lifespan shortening project, permissive growth control (AID 705;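 active = growth inhibition above 25% in both replicates, a cutoff set 3 SD above the mean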). As to conditions: OD615, 24 h, at 10 µM, stronger effect = higher value.
Assay [10] can be described thus: S. cerevisiae growth inhibition in restrictive medium, OD615, pilot screen, restrictive growth control, yeast lifespan reduction project (AID 706;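 active = growth inhibition above a set limit, 3 SD over mean compound inhibition, in both replicates, cut at about 43% in these data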;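 note: modified DeaD lifespan yeast strain shifted to restrictive glucose medium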). The following applies: OD615, 48 h, at 10 µM, stronger effect = higher value.
Assay [11] can be described thus: doxorubicin toxicity protection in MRP-1 cells – H69AR cells, CellTiter-Glo, duplicate, MRP-1 activator project, pilot screen (AID 807;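 active = viability increase at or above a cutoff of the median across tested compounds plus 3 SD, cut at about 8.5% in these data, passing the limit was not always enough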;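 note: compound pretreatment 18-22 h then 72 h combined with doxorubicin; 0% = doxorubicin alone and 100% = vehicle without doxorubicin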). The following applies: H69AR viability with doxorubicin, CellTiter-Glo luminescence; at 10 µM; stronger effect = higher value.
Assay [12] is described as follows: viability of PTEN-null HCT116 cells – cell-based, HCT116 clonal line, CellTiter-Glo, pilot screen (AID 824;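 active = viability at or below 27.92% in each of two runs, the all-compound median minus 4 SD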;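 note: 0% = 20 µM Hyamine control and 100% = vehicle cell control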). As to conditions: HCT116 PTEN-deleted viability, 60 h, at 10 µM, stronger effect = lower value.
Assay [13] is described as follows: RAM pathway blockade in budding yeast – dse1pr::URA3 reporter, 5-FOA selection, pilot screen (AID 869).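 Note: 0% = DMSO wells with no growth and 100% = 10 µM 1-NA-PP1 with full growth; RAM network block rescues cells from 5-FOA so hits raise OD615 growth.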 As to conditions: S. cerevisiae dse1pr::URA3 5-FOA growth, OD615, 2 d; at 10 µM; stronger effect = higher value; strain carries analog-sensitive mutant Cbk1 kinase.
Assay [14] is described as follows: RAM signaling pathway blockade in yeast – S. cerevisiae, Pdr1DBD-CYC8 efflux-inhibited sensitized strain, primary screen (AID 1298;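 active = RAM network inhibition above 8.4% in each of two replicates, 3 SD over the compound average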;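 note: 0% = DMSO untreated cells without growth and 100% = 10 µM 1-NA-PP1 full growth; higher means more yeast growth rescued from 5-FOA killing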). As to conditions: S. cerevisiae cbk1-as DSE1-URA3 strain, 5-FOA growth OD615, 2 d; at 50 µM; stronger effect = higher value.
Assay [15] in a line: viability of HCT116 without oncogenic beta-catenin – human colon tumor cells, pilot screen (AID 823;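 active = cell viability at or below a set limit in both duplicate runs, the limit being the all-compound median minus 4 SD, cut at about 23% in these data, passing the limit was not always enough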;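 note: 0% = wells killed by 20 µM Hyamine and 100% = untreated DMSO cell wells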). As to conditions: HCT116 beta-catenin knockout viability, CellTiter-Glo, 60 h; at 10 µM; stronger effect = lower value.
Where [16] appears, read: H69AR cells + 2 uM doxorubicin, measured here: viability with 2 uM doxorubicin, stronger effect = lower value.
Where [17] appears, read: H69AR cells, compound alone cytotoxicity.

This is an account of results in PubChem BioAssay.

Results filed as inconclusive are left out. Active and inactive are the calls of the source.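 Rule for the calls, unless noted: active = inhibition over a set limit, the all-compound mean plus 3 SD, in both replicate runs; inconclusive = over that limit in just one replicate run; inactive = at or under that limit in both runs.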

Chain of Receptor tyrosine-protein kinase erbB-2 (Homo sapiens) (P04626 whole entry, looked up): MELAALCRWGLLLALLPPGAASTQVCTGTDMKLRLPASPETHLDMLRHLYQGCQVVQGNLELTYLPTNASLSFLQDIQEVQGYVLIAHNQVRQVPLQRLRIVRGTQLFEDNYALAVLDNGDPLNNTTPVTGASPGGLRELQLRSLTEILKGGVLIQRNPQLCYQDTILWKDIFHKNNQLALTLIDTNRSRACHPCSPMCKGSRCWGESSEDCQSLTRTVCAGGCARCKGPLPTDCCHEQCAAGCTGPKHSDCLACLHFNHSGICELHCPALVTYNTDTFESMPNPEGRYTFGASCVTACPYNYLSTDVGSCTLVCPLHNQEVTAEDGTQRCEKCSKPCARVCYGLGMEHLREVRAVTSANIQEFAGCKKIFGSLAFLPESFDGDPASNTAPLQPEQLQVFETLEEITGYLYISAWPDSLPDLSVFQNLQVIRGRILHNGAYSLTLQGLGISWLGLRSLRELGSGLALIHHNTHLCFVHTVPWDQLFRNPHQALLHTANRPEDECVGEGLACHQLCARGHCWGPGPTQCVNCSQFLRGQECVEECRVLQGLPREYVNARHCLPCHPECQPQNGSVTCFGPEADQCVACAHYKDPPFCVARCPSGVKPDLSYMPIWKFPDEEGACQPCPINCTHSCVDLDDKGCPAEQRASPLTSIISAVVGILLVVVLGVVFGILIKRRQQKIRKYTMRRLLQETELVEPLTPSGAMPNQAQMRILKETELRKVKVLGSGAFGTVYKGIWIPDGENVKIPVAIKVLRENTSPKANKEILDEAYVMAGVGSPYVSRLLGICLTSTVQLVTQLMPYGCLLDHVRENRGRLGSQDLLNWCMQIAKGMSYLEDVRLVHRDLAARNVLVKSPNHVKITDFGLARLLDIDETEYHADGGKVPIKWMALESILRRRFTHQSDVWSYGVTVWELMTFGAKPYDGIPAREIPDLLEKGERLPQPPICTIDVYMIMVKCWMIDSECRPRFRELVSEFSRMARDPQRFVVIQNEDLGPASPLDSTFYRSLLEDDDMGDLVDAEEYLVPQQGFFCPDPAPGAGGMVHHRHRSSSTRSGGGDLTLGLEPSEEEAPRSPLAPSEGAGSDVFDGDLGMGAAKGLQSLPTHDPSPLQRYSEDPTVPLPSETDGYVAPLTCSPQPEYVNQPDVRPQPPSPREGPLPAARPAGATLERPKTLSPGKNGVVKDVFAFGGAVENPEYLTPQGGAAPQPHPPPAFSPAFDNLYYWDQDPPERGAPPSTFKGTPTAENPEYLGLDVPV

As to `COc1ccc(N(C)C(=O)CCS(=O)(=O)c2cccc3nonc23)cc1`, the viability is 96.5% in assay [1]; 96.5% (inactive) in assay [3]; 94.9% (inactive) in assay [4]; 104% (inactive) in assay [5]; 89.6% in assay [6] (setting [16]); 104% in assay [6] (setting [17]). For the same compound, in assay [12], the viability is 89.6% (inactive). Besides, the Her2 level in assay [2] was 85% (inactive). In assay [6] (H69AR cells + 2 uM doxorubicin), the differential viability (reversal) was 14.5% (inactive). The inhibition in [7] was -9.86% (inactive); in [8], -0.95% (inactive); in assay [13], 1.3% (inactive). Also, the growth inhibition in assay [9] is -9.93% (inactive); in assay [10] it was -8.78% (inactive). Further, the viability increase in assay [11] was -3.05% (inactive). Moreover, the RAM network inhibition in assay [14] is 4.67% (inactive).
On to `CCCc1nnc2n1N=C(c1ccc(-c3cc(Cl)ccc3Cl)o1)CS2`, for which the viability in assay [1] is 108%; in [3], 108% (inactive); in assay [4], 97.1% (inactive); in assay [5], 89.2% (inactive); in assay [6] (setting [16]), 87.8%; in [6] (setting [17]) it was 89.2%. In addition, the viability in assay [15] is 97.8% (inactive). In addition, the Her2 level in assay [2] was 94% (inactive). For the same compound, in assay [6] (H69AR cells + 2 uM doxorubicin), the differential viability (reversal) was 1.35% (inactive). In addition, the inhibition was -1.82% (inactive) in assay [7], 0% (inactive) in assay [8] and 1.36% (inactive) in assay [13]. The growth inhibition in [9] was -18.6% (inactive); in [10] it was 4.29% (inactive). The viability increase in [11] is -2.95% (inactive). The RAM network inhibition in [14] is 1.93% (inactive).
For the compound `CC(C)C(NC(=O)c1ccc(S(=O)(=O)N2CCOCC2)cc1)c1nc2ccccc2[nH]1` (stereo not given), the viability is 104% in [1]; 104% (inactive) in assay [3]; 72.5% (inactive) in assay [4]; 82.2% (inactive) in [5]; 85.2% in [6] (setting [16]); 82.2% in assay [6] (setting [17]). Further, the viability in assay [15] is 100% (inactive). In addition, in [2], the Her2 level is 94.5% (inactive). In assay [6] (H69AR cells + 2 uM doxorubicin), the differential viability (reversal) was -2.94% (inactive). Moreover, the inhibition in [7] was 1.95% (inactive); in [8] it was -2.95% (inactive); in assay [13] it was 2.71% (inactive). Besides, the growth inhibition is -13.7% (inactive) in assay [9] and -12.6% (inactive) in assay [10]. Also, in assay [11], the viability increase was -5.63% (inactive). Further, the RAM network inhibition in assay [14] is 6.44% (inactive).
Regarding `Cc1cccc(Cc2c(C)nc3nc(SCC(=O)NCc4ccco4)nn3c2C)c1`, the viability was 106% in [1]; 106% (inactive) in [3]; 61.8% (inactive) in [4]; 49.6% (active) in assay [5]; 77.4% in [6] (setting [16]); 49.6% in [6] (setting [17]). Further, the viability in assay [12] was 81.9% (inactive). Further, in assay [2], the Her2 level is 85.5% (inactive). In addition, the differential viability (reversal) in [6] (H69AR cells + 2 uM doxorubicin) was -27.8% (inactive). Besides, the inhibition in assay [7] was -4.59% (inactive); in assay [8], -0.33% (inactive); in [13], 1.14% (inactive). The growth inhibition in [9] is 2.65% (inactive); in assay [10] it was 21.9% (inactive). Besides, in assay [11], the viability increase is -3.35% (inactive). Besides, the RAM network inhibition in [14] is 4.46% (inactive).
`O=C(NC1(C(=O)NC2CCCCC2)CCCCC1)c1ccc2c(c1)OCO2`: the viability was 96.5% in assay [1]; 96.5% (inactive) in assay [3]; 105% (inactive) in [4]; 104% (inactive) in assay [5]; 99.2% in [6] (setting [16]); 104% in assay [6] (setting [17]). Besides, the viability in assay [12] was 87% (inactive). In assay [2], the Her2 level was 92.5% (inactive). In assay [6] (H69AR cells + 2 uM doxorubicin), the differential viability (reversal) was 4.42% (inactive). Also, the inhibition in assay [7] was -4.66% (inactive); in assay [8], -1.27% (inactive); in assay [13], 1% (inactive). The growth inhibition in assay [9] was -0.75% (inactive); in assay [10] it was 10.5% (inactive). The viability increase in [11] is 0.41% (inactive). Besides, the RAM network inhibition in [14] is 5.37% (inactive).
Turning to `CCOC(=O)c1cc2c(=O)n3ccccc3nc2n(CCCOC)c1=NC(C)=O`, the viability in assay [1] was 90%; in assay [3], 90% (inactive); in [4], 109% (inactive); in [5], 94.2% (inactive); in [6] (setting [16]), 67.7%; in assay [6] (setting [17]), 94.2%. In addition, the viability in [12] is 100% (inactive). Moreover, the Her2 level in assay [2] is 94.5% (inactive). The differential viability (reversal) in assay [6] (H69AR cells + 2 uM doxorubicin) is 26.5% (inactive). The inhibition is -5.48% (inactive) in assay [7], -0.48% (inactive) in [8] and 1.38% (inactive) in assay [13]. Moreover, the figures for the growth inhibition in [9] and in assay [10] were -6.91% (inactive) and -0.22% (inactive), respectively. Moreover, the viability increase in assay [11] is -4.92% (inactive). Moreover, in assay [14], the RAM network inhibition is 6.83% (inactive).
In the case of `Cc1nc(NCc2ccc3c(c2)OCO3)c2oc3ccccc3c2n1`, the viability in assay [1] was 99%; in assay [3], 99% (inactive); in assay [4], 60% (inactive); in assay [5], 98.3% (inactive); in assay [6] (setting [16]) it was 107%; in assay [6] (setting [17]), 98.3%. Moreover, the viability in assay [15] was 82.7% (inactive). Further, the Her2 level in [2] is 104% (inactive). The differential viability (reversal) in assay [6] (H69AR cells + 2 uM doxorubicin) was -8.4% (inactive). Also, the results for the inhibition in assay [7], in assay [8] and in assay [13] were -0.93% (inactive), -2.9% (inactive) and 0.65% (inactive), respectively. Further, the figures for the growth inhibition in assay [9] and in [10] were -23.6% (inactive) and -6.14% (inactive), respectively. Besides, in assay [11], the viability increase is -0.11% (inactive). Also, the RAM network inhibition in assay [14] was 3.7% (inactive).
Turning to `CCOc1ccc(N(CC(=O)Nc2ccc(C)c(C)c2)S(=O)(=O)c2c(C)noc2C)cc1`, the viability was 101% in assay [1]; 101% (inactive) in [3]; 68.8% (inactive) in assay [4]; 53.8% (inactive) in assay [5]; 68.2% in assay [6] (setting [16]); 53.8% in assay [6] (setting [17]). In assay [15], the viability is 27.4% (inactive). In assay [2], the Her2 level is 75% (inactive). Besides, the differential viability (reversal) in [6] (H69AR cells + 2 uM doxorubicin) is -14.4% (inactive). Further, the inhibition is -0.13% (inactive) in [7], 3.67% (inactive) in [8] and 1.85% (inactive) in [13]. Also, the growth inhibition in assay [9] was 0.98% (inactive); in assay [10], -5.67% (inactive). Besides, in assay [11], the viability increase was -6.26% (inactive). For the same compound, the RAM network inhibition in assay [14] was 6.75% (inactive).
Consider `O=C(CCNS(=O)(=O)c1cccc2nsnc12)NCc1cccs1`, for which the viability is 101% in [1]; 101% (inactive) in assay [3]; 94.3% (inactive) in assay [4]; 96% (inactive) in assay [5]; 95.4% in [6] (setting [16]); 96% in assay [6] (setting [17]). Also, the viability in [12] was 95.4% (inactive). Also, the Her2 level in assay [2] was 85.5% (inactive). Further, the differential viability (reversal) in [6] (H69AR cells + 2 uM doxorubicin) is 0.62% (inactive). Moreover, the inhibition in assay [7] was -9.45% (inactive); in [8], 4.13% (inactive); in assay [13] it was 1.54% (inactive). The growth inhibition in [9] was -4.72% (inactive); in [10], -7.42% (inactive). Also, the viability increase in assay [11] was -3.39% (inactive). Besides, the RAM network inhibition in [14] is 3.13% (inactive).
As for `COC(=O)C1(C(F)(F)F)N=C2Sc3ccccc3N2C(N2CCOCC2)=N1` (stereo not given), the viability in [1] is 91%; in assay [3], 91% (inactive); in assay [4], 81.5% (inactive); in assay [5], 92.5% (inactive); in assay [6] (setting [16]) it was 93.4%; in assay [6] (setting [17]) it was 92.5%. In [12], the viability is 53.8% (inactive). The Her2 level in [2] is 89% (inactive). For the same compound, the differential viability (reversal) in assay [6] (H69AR cells + 2 uM doxorubicin) was -0.935% (inactive). Further, the inhibition was -5.73% (inactive) in assay [7], 5.17% (inactive) in assay [8] and 1.03% (inactive) in [13]. The growth inhibition in [9] was -9.31% (inactive); in assay [10] it was -10% (inactive). The viability increase in [11] is -1.24% (inactive). In assay [14], the RAM network inhibition is 2.93% (inactive).
